# The source made the active and inactive calls. Calls follow the shape of the dose curve; as a rule, active = well fitted curve in the direction sought with a large enough effect; inconclusive = small, poorly fitted or top-dose-only effect, or effect the other way, or another doubt; inactive = no such curve, though single readings can be large or run the other way.
# Biological target: Beta-2 adrenergic receptor (Homo sapiens) (UniProt P07550)
# Assay: qHTS validation assay of beta-arrestin-biased ligands of beta2-adrenergic receptor (AID 485366)
# Conditions: cell-based beta-arrestin recruitment to ADRB2, qHTS; series mostly up to 46.1 µM
# Description: NIH Molecular Libraries Probe Production Network [MLPCN]
# NIH Chemical Genomics Center [NCGC]
# PI: Bryan Roth and Bob Lefkowitz
# The concept of biased agonism is an emerging concept of molecular pharmacology which proposes that seven transmembrane receptors (7TMRs) or G protein-coupled receptors (GPCRs), exist in multiple signaling conformations and complexes and that ligands (either agonists or antagonists) can induce signaling biased responses for distinct signal transduction cascades.
# Furthermore, accumulating evidence over the last decade has drawn attention to a novel function of beta-arrestins as signal transducers that scaffold various signaling molecules upon activation of 7TMRs. […] This beta-arrestin-biased signaling presumably leads to distinct physiological outcomes from those by G protein activation.
# Additionally, the active receptor conformations which […] on this beta-arrestin signaling are likely different from those activating G protein signaling
# The goal of this screening project will be to discover and optimize novel beta-arrestin-biased ligands for beta2-AR signaling. A luminescent cell-based assay for beta2-AR-mediated agonism, known as the Tango assay, has been validated in which ligand binding of a recombinant beta2-AR and subsequent recruitment of a recombinant beta-arrestin lead to the release of the transcriptional activator tTA, which upregulates transcription of a tTA-responsive luciferase gene. […] Compounds were screened as a concentration-titration series that ranged from 46 microM to 0.6 nM.
# NCGC Assay Protocol Summary:
# Tango cells were dispensed into white, solid, tissue-culture-treated 1536-well plates at 1500 cells/well in DMEM, containing 1% fetal bovine serum (FBS). Then, 23 nL of compounds or DMSO were delivered to each well using a pin tool. Plates were incubated at 37 degrees C, 5% CO2 for 18 hr. Then 2.5 uL luminescent substrate mix (in-house prepared: 150 mM Tris-Cl, pH 7.6, 3 mM MgCl2, 1% Triton X-100, 5 mM DTT, 0.5 mM CoA, 0.15 mM ATP, 0.44 mM D-luciferin, final concentrations) was added to each well. Plates were then incubated for 15 minutes at room temperature, and subsequently measured on a ViewLux plate reader for luminescent signal using a clear filter with a 10 second exposure and 2x binning. The %Activity was determined from the corrected luminescence values.
# Concentration-response curves were fitted to the signals arising from the resulting luminescence. The concentration-effect curves were then classified based on curve quality (r2), response magnitude and degree of measured activity, and compounds were subsequently categorized based on their curve class.
# Keywords: biased agonism, beta2-AR, beta-arrestin, GPCR, 7TMR, Tango, luminescence, MLSMR, MLPCN, NIH Roadmap, qHTS, NCGC
# Beta-2 adrenergic receptor (Homo sapiens), sequence (P07550 whole entry, looked up): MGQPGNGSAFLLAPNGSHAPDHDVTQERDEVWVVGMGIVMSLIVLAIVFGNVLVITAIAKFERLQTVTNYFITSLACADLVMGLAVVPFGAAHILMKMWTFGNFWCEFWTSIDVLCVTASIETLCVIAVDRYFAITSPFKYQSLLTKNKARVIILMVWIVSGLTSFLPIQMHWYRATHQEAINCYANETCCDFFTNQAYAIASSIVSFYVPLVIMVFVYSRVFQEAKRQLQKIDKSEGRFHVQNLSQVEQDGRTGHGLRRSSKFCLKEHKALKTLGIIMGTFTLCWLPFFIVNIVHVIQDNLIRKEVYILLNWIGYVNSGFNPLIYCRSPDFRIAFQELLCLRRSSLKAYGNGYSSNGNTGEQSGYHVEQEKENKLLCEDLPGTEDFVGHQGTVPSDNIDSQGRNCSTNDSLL
row,Compound,outcome
1,O=[N+]([O-])c1cccc2c(Br)[nH]nc12,inactive
2,N#CC(C#N)=C(N)/C(C#N)=C/c1ccc(O)cc1,inactive
3,CC(C)(CO)Cc1cc(C(C)(C)C)c(O)c(C(C)(C)C)c1,inactive
4,COC(=O)C1=C(C)NC(C)=C([N+](=O)[O-])C1c1ccccc1C(F)(F)F (stereo not given),inactive
5,N[C@H](C(=O)O)c1cc(O)cc(O)c1,inactive
6,CC(C)[C@@H]1CC[C@@H](C)C[C@@H]1P(=O)(c1ccccc1)c1ccccc1,inactive
7,C=C1C(=O)O[C@@H]2[C@H]3O[C@]3(C)CCC=C(C)CC[C@@H]12,inactive
8,O=C(O)C1=CCCNC1,inactive
9,COc1ccccc1N1CCN(CCN(C(=O)c2ccc(F)cc2)c2ccccn2)CC1,inactive
10,Cn1cc(C(=O)OCC2CCN(CCNS(C)(=O)=O)CC2)c2ccccc21,inactive
11,NCCC1CCCC(CCN)N1 (stereo not given),inactive
12,CC1=C(C(=O)O)N2C(=O)[C@@H](NC(=O)C(N)C3=CCC=CC3)[C@H]2SC1 (stereo not given in full),inactive
13,O=c1[nH]ccc2c(O)cccc12,inactive
14,Nc1nc2ccc(Cl)cc2c2nc(-c3ccco3)nn12,inactive
15,CSc1nc(N)c2ncn([C@@H]3O[C@H](COP(=O)(O)OP(=O)(O)O)C(O)[C@H]3O)c2n1 (stereo not given in full),inactive
16,CN(C)C(=O)/N=N/C(=O)N(C)C,inactive
17,Nc1ccc(-c2ccc3ccccc3n2)cc1,inactive
18,NC1(C(=O)O)CCCCC1,inactive
19,CCCCCCCCCCCCCCSCC(=O)O,inactive
20,COc1cc([C@@H]2c3cc4c(cc3[C@H](O)C3COC(=O)[C@@H]32)OCO4)cc(OC)c1OC (stereo not given in full),inactive

row,Compound,outcome
1,OC[C@H]1NC[C@@H](O)[C@@H]1O,inactive
2,O=C(O)[C@H]1NCCC[C@H]1C(=O)O,inactive
3,CC(C)(C)c1cc(/C=C(\C#N)C(N)=S)cc(C(C)(C)C)c1O,inactive
4,CC(=O)NNC(=O)N1Cc2ccccc2Oc2ccc(Cl)cc21,inactive
5,OC1(c2ccc(Cl)cc2)CCN(Cc2c[nH]c3ccccc23)CC1,inactive
6,CC[C@H](NC(=O)c1c(C)c(-c2ccccc2)nc2ccccc12)c1ccccc1,inactive
7,CC(=O)O[C@H]1CC2(C)[C@@H](C[C@@H](O)[C@H]3[C@@]4(C)CC[C@@H](O)[C@@H](C)[C@@H]4CC[C@@]32C)C1=C(CCC=C(C)C)C(=O)O (stereo not given in full),inactive
8,N[C@H]1CONC1=O,inactive
9,CCCCCC(O)CCCC(=O)O (stereo not given),inactive
10,O=c1[nH]c(=O)c2nc3ccccc3nc2[nH]1,inactive
11,c1ccc(C2CN3CCSC3=N2)cc1 (stereo not given),inactive
12,O=c1onc2cnc3ccccc3n12,inactive
13,CC(N)(Cc1ccc(O)c(O)c1)C(=O)O (stereo not given),inactive
14,CNc1ncnc2c1ncn2[C@H]1C[C@H](OP(=O)(O)O)[C@@H](COP(=O)(O)O)O1,inactive
15,CCCCOc1cc(CC2CNC(=O)N2)ccc1OC (stereo not given),inactive
16,COc1ccc(-c2cc3ncc(C)n3c(Nc3ncccc3C(N)=O)n2)cc1OC,inactive
17,O=C(O)CCC/C=C\C[C@@H]1[C@@H](/C=C/[C@H](O)C2Cc3ccccc3C2)[C@@H](F)C[C@@H]1O,inactive
18,CC[C@@H]1Cc2cc(O)ccc2C2=C1c1ccc(O)cc1C[C@H]2CC,inactive
19,C#CC(N)CCC(=O)O (stereo not given),inactive
20,N#C/C(=C\c1ccc(O)c(O)c1)C(=O)NCCc1ccccc1,inactive

# Reference: PubChem BioAssay (NCATS)
